Laboratory results taken from the supplement of paper PMC3545927.
The other results are listed elsewhere or left out. The true hit rate is not given.

Molecular target: furin, P09958
Test: furin cleavage Z-score vs untreated control; higher = more cleavage, active = 3.5 or more, inactive = 1 or less, 8 variable residues between constant flanks
Method in brief: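 The cleavage Z-score is the log read count relative to furin-free reactions, lowess-adjusted and scaled by median absolute deviation. Counts came from sequencing DNA released from bead-bound 8-mer peptide–cDNA fusions after digestion with purified furin for 7.5, 15 or 30 min.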
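Note: purified furin at 1:10 enzyme:substrate in 50 mM HEPES pH 7.5.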

Chain of furin, P09958 (P09958 whole entry): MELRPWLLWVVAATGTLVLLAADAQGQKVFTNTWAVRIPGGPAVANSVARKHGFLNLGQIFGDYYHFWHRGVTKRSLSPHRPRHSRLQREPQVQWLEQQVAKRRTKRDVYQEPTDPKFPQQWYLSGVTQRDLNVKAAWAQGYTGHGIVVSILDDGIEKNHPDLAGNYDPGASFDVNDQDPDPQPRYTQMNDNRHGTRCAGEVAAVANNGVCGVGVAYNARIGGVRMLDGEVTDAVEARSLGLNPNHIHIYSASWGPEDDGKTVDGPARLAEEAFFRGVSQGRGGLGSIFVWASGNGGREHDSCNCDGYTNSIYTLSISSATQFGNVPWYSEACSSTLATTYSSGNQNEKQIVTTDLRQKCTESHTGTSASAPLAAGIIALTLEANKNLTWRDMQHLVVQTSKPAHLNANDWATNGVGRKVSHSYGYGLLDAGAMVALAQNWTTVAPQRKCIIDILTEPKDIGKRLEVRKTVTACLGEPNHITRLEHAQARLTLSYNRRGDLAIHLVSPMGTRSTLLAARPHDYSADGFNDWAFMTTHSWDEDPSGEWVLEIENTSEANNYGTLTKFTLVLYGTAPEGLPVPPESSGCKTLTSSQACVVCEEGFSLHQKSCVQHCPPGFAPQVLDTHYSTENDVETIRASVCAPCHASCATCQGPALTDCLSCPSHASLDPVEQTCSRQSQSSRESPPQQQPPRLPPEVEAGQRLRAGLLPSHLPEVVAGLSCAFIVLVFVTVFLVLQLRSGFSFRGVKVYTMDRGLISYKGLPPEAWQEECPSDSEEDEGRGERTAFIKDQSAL

Sequence | furin cleavage Z-score (7.5 min) | furin cleavage Z-score (15 min) | furin cleavage Z-score (30 min)
CADEVDGVDEAGNASASA [CS2] | -0.934 (inactive) | -0.925 (inactive) | -0.54 (inactive)
CAPCTPLPAPAGNASASA [HC1195] | -0.0603 (inactive) | -1.7 (inactive) | -1.53 (inactive)
CALELRRVRSAGNASASA [FS-605] | 0.493 (inactive) | 1.94 | 2.52
CAPLRRFWRSAGNASASA [FS-1602] | -0.433 (inactive) | -0.244 (inactive) | 0.194 (inactive)
CAFSSRDERSAGNASASA [FS-588] | -0.242 (inactive) | -1.07 (inactive) | -1.76 (inactive)
CAPKSRIVRSAGNASASA [FS-369] | 14.9 (active) | 13.8 (active) | 11.4 (active)
CAHLKRRVRSAGNASASA [FS-793] | 11.8 (active) | 10.6 (active) | 9.61 (active)
CASAGRHVRSAGNASASA [FS-1408] | 8 (active) | 10.8 (active) | 7.16 (active)
CADRSRRVRSAGNASASA [FS-1190] | 12.9 (active) | 12.1 (active) | 9.2 (active)
CAHLKRDTEDAGNASASA [FS-2863] | -0.885 (inactive) | 0.879 (inactive) | -0.411 (inactive)
CASAGHTVSGAGNASASA [HC356] | -0.221 (inactive) | -0.0745 (inactive) | 0.22 (inactive)
CAVVCCSCSYAGNASASA [HC2060] | -1.87 (inactive) | -2.14 (inactive) | -0.914 (inactive)
CAVNCCSMSYAGNASASA [HC2021] | 0.193 (inactive) | 1.19 | -0.734 (inactive)
CAMEYCSQHLAGNASASA [HC1709] | 1.22 | 0.203 (inactive) | 0.301 (inactive)
CASEARMVRSAGNASASA [FS-1079] | 1.59 | 3.05 | 3.76 (active)
CAVVGTTDRSAGNASASA [HC418] | 0.937 (inactive) | 1.04 | 0.404 (inactive)
CAAVGRRVRSAGNASASA [FS-12] | 9.92 (active) | 9.75 (active) | 7.92 (active)

Sequence | furin cleavage Z-score (7.5 min) | furin cleavage Z-score (15 min) | furin cleavage Z-score (30 min)
CANIVDVQYLAGNASASA [HC508] | -0.996 (inactive) | -0.739 (inactive) | -1.04 (inactive)
CAVWARPDYNAGNASASA [HC1304] | 0.568 (inactive) | -0.706 (inactive) | -1.06 (inactive)
CASTAAQTFLAGNASASA [HC692] | -0.854 (inactive) | -1.17 (inactive) | 0.0229 (inactive)
CAREKRDSVCAGNASASA [FS-1851] | 1.11 | -0.614 (inactive) | 2.31
CAREKKDVLAAGNASASA [FS-2484] | 0.263 (inactive) | 0.353 (inactive) | 1.5
CAREKRHRKKAGNASASA [FS-2007] | -1.19 (inactive) | -0.208 (inactive) | -0.665 (inactive)
CAREKRDVQPAGNASASA [FS-1693] | 10.8 (active) | 12.3 (active) | 8.99 (active)
CAREKRQAKHAGNASASA [FS-2255] | 8.15 (active) | 10.9 (active) | 9.4 (active)
CAPTYSWGENAGNASASA [HC423] | 0.499 (inactive) | -1.13 (inactive) | 0.237 (inactive)
CAYSQRWKRTAGNASASA [FS-904] | 8.92 (active) | 9.32 (active) | 7.56 (active)
CALTDPSHITAGNASASA [HC1248] | -1.48 (inactive) | 0.964 (inactive) | -1.35 (inactive)
CALTTSCGNTAGNASASA [HC1513] | 0.0451 (inactive) | -1.21 (inactive) | -0.123 (inactive)
CALQGREQLTAGNASASA [FS-1882] | 0.515 (inactive) | -3.14 (inactive) | -0.352 (inactive)
CAYSWGENDTAGNASASA [HC424] | -0.162 (inactive) | -1.61 (inactive) | 0.0496 (inactive)
CAGQARWKRPAGNASASA [FS-656] | 0.0361 (inactive) | 0.0218 (inactive) | -0.505 (inactive)
CALTYRAKRTAGNASASA [FS-1033] | 10.2 (active) | 12 (active) | 9.3 (active)
CALQRRWKRTAGNASASA [FS-685] | 12.5 (active) | 11.8 (active) | 10 (active)
